The whole screen tested about 330,000 compounds, of which about 1,900 (0.58%) were called active. Another 4% or so got no clear call; they are omitted. These entries were drawn from the full list. Measured potencies and affinities stand elsewhere. Values without a mark were called inactive. No stated cut-off is given here; in the data, inconclusive means inhibition above about 70% without an active follow-up result; inactive means below that.
Assay: M. tuberculosis growth inhibition, HTS (AID 449762);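 further: bacterial growth assessed after seven days of incubation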
Settings: M. tuberculosis H37Rv growth inhibition, 7H9 media; at 25 µM; stronger effect = higher value
`COc1ccccc1C(c1c(N)n(C)c(=O)n(C)c1=O)C(C)[N+](=O)[O-]` (configuration not stated) showed an inhibition of 43.9%.
`CC(C(c1cccs1)c1c(N)n(C)c(=O)n(C)c1=O)[N+](=O)[O-]` (configuration not stated) showed an inhibition of -8.45%.
With `O=C(CSCc1cc(=O)n2nc(C3CC3)sc2n1)Nc1ccc(F)cc1` the inhibition was -2.05%.
Work on `CC(C)(C)OC(=O)N1CCC(NC(=O)c2[nH]cnc2C(=O)N[C@@H](Cc2ccccc2)C(=O)OCc2ccccc2)CC1` yielded an inhibition of -4.13%.
With `C[C@H](NC(=O)c1nc[nH]c1C(=O)NC1CCN(C(=O)OC(C)(C)C)CC1)C(=O)OCc1ccccc1` the inhibition was -4.49%.
`Cc1ccc(NC2CCCN(C(=O)c3cccc4nccnc34)C2)cc1C` (configuration not stated) showed an inhibition of -9.4%.
Molecule `NS(=O)(=O)c1ccc(-c2ccc(C=NC3CCS(=O)(=O)C3)o2)cc1` (configuration not stated) has an inhibition of -12%.
`NS(=O)(=O)c1ccc(-c2ccc(/C=C3\SC(=S)N(C4CCS(=O)(=O)C4)C3=O)o2)cc1` (configuration not stated) showed an inhibition of 0.18%.
`O=C(CCc1nc2ccccc2c(=O)[nH]1)N1CCN(S(=O)(=O)c2cccc(F)c2)CC1` showed an inhibition of -17.1%.
For `NC(=O)NC(CC(=O)NCCCc1ccccc1)c1ccc(Cl)cc1` (configuration not stated), the inhibition was 5.17%.
`CS(=O)(=O)c1ccc(C(=O)Nc2cc(S(C)(=O)=O)ccc2Cl)cc1` showed an inhibition of 2.11%.
For `COc1ccc(OC)c(C2C=C(c3ccc(C)c(C)c3)Nc3nnnn32)c1` (configuration not stated), the inhibition was 4.57%.
`COc1ccccc1C1C=C(c2ccc(C)cc2)Nc2nnnn21` (configuration not stated) gave an inhibition of -0.45%.
For `COC(=O)C(C)(C)ONC(=O)Nc1ccc(C)cc1`, the inhibition was 0.62%.
`COc1ccc(Cl)cc1N(CC(=O)NC(C)(C)C)S(=O)(=O)c1ccc(C)c([N+](=O)[O-])c1` showed an inhibition of -3.67%.
Molecule `CCC(CC)C(=O)Nc1nnc(SCC(=O)N2CCN(c3ccccc3OC)CC2)s1` has an inhibition of 4.18%.
`Cc1ccc(C(=O)CC(=O)c2ccccc2)cc1` showed an inhibition of 61.8%.
Work on `Cc1ccc(C(=O)Nc2ccccc2Sc2ccccc2)cc1` yielded an inhibition of 9.64%.
For `COc1ccc(C)cc1NC(=O)c1ccc(NC(=O)CC2SC(N3CCCC3)=NC2=O)cc1` (configuration not stated), the inhibition was 1.94%.
Work on `CCN(CC)CC1C(=O)N(c2ccc(OC)cc2)C1c1ccccc1` (configuration not stated) yielded an inhibition of -4.16%.
For `COCCn1c(=O)[nH]c2cc(C(=O)N3CCN(c4ccccc4)CC3)ccc2c1=O`, the inhibition was 5.58%.
In the case of `COc1ccccc1CNC(=O)/C=C/c1ccc(Br)o1`, the inhibition is reported as 3.6%.
With `Cc1cc(/C=N/O)c(C)n1-c1ccccc1` the inhibition was -2.51%.
Molecule `CN(C)c1ccc(/C=C/c2ccc3ccccc3[n+]2C)cc1` has an inhibition of 66.1%.
Work on `CC(C)[C@H](NC(=O)c1cc2cc(Cl)ccc2n1C)C(=O)N[C@@H](C(=O)O)c1ccccc1` yielded an inhibition of -9.63%.
Molecule `CCc1ccc(/C=C2/Sc3ccccc3N(CC(=O)NCCCN3CCOCC3)C2=O)cc1` has an inhibition of 38.4%.
Molecule `CC(C)(C)c1ccc(-c2nc(N)nc(N)n2)cc1` has an inhibition of -3.01%.
Molecule `CC(C)(C)c1cc(-c2nc(N)nc(N)n2)cc(C(C)(C)C)c1` has an inhibition of 9.97%.
For `CCOC(=O)C1CCCc2c1[nH]c1c(C(=O)O)cccc21` (configuration not stated), the inhibition was 9.6%.
Work on `NC(=O)c1cccc2c3c([nH]c12)CCCC3` yielded an inhibition of -3.75%.
Molecule `CCOc1ccc(CCNC(=O)C2=C(C)C(=O)OC23CCCCC3)cc1OCC` has an inhibition of -0.34%.
For `C[C@H](CO)N1C[C@H](C)[C@@H](CN(C)C(=O)Nc2ccccc2)Oc2ccc(NC(=O)Cc3ccccc3)cc2C1=O`, the inhibition was 0.43%.
`CCOC(=O)Cn1nc(/C=C/c2ccc(OC)cc2)ccc1=O` gave an inhibition of -1.75%.
For `Cc1nn(C)c(NC(=O)c2ccccc2Cl)c1Br`, the inhibition was -4.03%.
`Cc1nn(C(C)(C)C)c(NC(=O)c2ccc(Cl)cc2)c1Br` showed an inhibition of -3.55%.
`COc1cc(C)ccc1OCC(=O)Nc1ccccc1N1CCOCC1` showed an inhibition of 0.365%.
`Cc1ccccc1CSc1nnc(C)c(=O)n1N` gave an inhibition of 0.74%.
`Cc1nnc(SCc2c(Cl)cccc2Cl)n(N)c1=O` showed an inhibition of -0.46%.
`O=C(CSc1nc(-c2ccco2)cc(C(F)(F)F)n1)NC1CCCC1` showed an inhibition of -5.38%.
Molecule `Cc1nc2c(c(C)nn2-c2ccccc2)c(C)c1CCC(=O)Nc1ccc(CN2CCCC2)cc1` has an inhibition of 55.7%.
Work on `Cc1ccc(CNC(=O)CCc2c(C)nc3c(c(C)nn3-c3ccc(C)cc3)c2C)cc1` yielded an inhibition of 0.88%.
For `CCN(CC)S(=O)(=O)c1ccc(C(=O)N2CCN(CCN3C(=O)c4cccc5cccc(c45)C3=O)CC2)cc1`, the inhibition was -0.01%.
`Cn1c(CCNC(=O)c2cccs2)nnc1SCC(=O)Nc1nc(-c2ccccc2)cs1` gave an inhibition of -0.83%.
Work on `Cc1cc(C)n2nc(C(=O)OCC(=O)Nc3ccc(C)c(F)c3)nc2n1` yielded an inhibition of -2.78%.
With `COc1ccc(NC(=O)c2sc(-c3ccccc3)nc2C)c(OC)c1` the inhibition was 3.27%.
`COc1ccc(/C=C/C(=O)c2sc(-c3ccccc3)nc2C)cc1` gave an inhibition of -17.3%.
With `Cc1nc(-c2ccccc2)sc1C(=O)/C=C/c1ccc(Cl)cc1` the inhibition was 36.1%.
Molecule `Cc1ccc(N/C=C/C(=O)c2sc(-c3ccccc3)nc2C)cc1` has an inhibition of 11.4%.
In the case of `Cc1ccc(S(=O)(=O)CCC(=O)NCc2ccco2)cc1`, the inhibition is reported as -10.5%.
In the case of `O=C(Nc1ccc(N2CCOCC2)c(Cl)c1)c1ccc(-n2cnnc2)cc1Cl`, the inhibition is reported as 2.83%.
In the case of `COc1ccc(-n2c(CNCCc3ccc(C)cc3)nc3ccccc3c2=O)cc1`, the inhibition is reported as 14.6%.
`COc1ccc(CN2CCN(S(=O)(=O)c3ccc(F)cc3)CC2)c(OC)c1OC` showed an inhibition of 9.52%.
`COc1ccc(CN2CCN(c3ccc(F)cc3)CC2)c(OC)c1OC` gave an inhibition of 0.31%.
`Cc1ccc(S(=O)(=O)N2CCOCC2)cc1NC(=O)C(c1ccc(Cl)cc1)C(C)C` (configuration not stated) gave an inhibition of -2.19%.
Molecule `CCOC(=O)[C@H]1[C@H]2COc3ccc(OC)cc3[C@@H]2N2C(=O)c3ccccc3NC(=O)[C@@]12C` has an inhibition of 3.81%.
`Cc1cc(C)n(CCNC(=O)c2cc(COc3ccc4ncccc4c3)on2)n1` showed an inhibition of 4.76%.
`CC(NC(=O)c1cc(COc2ccc3ncccc3c2)on1)c1ccc(F)cc1` (configuration not stated) gave an inhibition of 6.82%.

Reference: PubChem BioAssay AID449762 (Southern Research Specialized Biocontainment Screening …, 2010)
